# Measurements published in PubChem BioAssay AID2380 (Sanford-Burnham Center for Chemical Genomics, 2010).
# In all, about 330,000 compounds went through this assay and about 960 (0.29%) were called active. Shown is part of a subset that was picked to be rich in actives. Values without a mark were called inactive.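 Rule for the calls: active = compounds whose signal lies at least 3.5 SD above the mean of all wells on their plate; inactive = the rest.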
# Experiment: small molecules increasing insulinoma cell replication – ATP luminescence, uHTS, primary screen (AID 2380);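 note: 0% = DMSO-treated cells in low-serum medium and 100% = 10% serum control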
# Settings: MIN6 cells proliferation, ATPlite luminescence, 48 h, at 10 µM, active compounds read high
row,SMILES,proliferation
1,COC(=O)C1=C(c2ccc(Cl)c(C(F)(F)F)c2)C[C@@H]2CC[C@H]1N2C(=O)NC(C)C,"-1.97% [100% = growth in 10% serum, cells starved in 0.2% serum]"
2,Cc1cc(OCc2cc(C(=O)O)oc2C)c2c3c(c(=O)oc2c1)CCCC3,-3.8%
3,CC1(C)Cc2c(C#N)c(N3CCNCC3)nc(-c3ccco3)c2CS1,-3.88%
4,CCC1(C)CC(CCNCc2ccc(N(C)C)cc2)(c2ccc(F)cc2)CCO1 (stereo not given),-4.45%
5,CC(=O)c1ccc(OC(NC(=O)Cc2ccccc2)C(Cl)(Cl)Cl)cc1 (stereo not given),-1.48%
6,c1cc2c(cc1CCNC1CCCCCC1)OCO2,8.35% (active)
7,O=c1[nH]c(=O)n(Cc2ccccc2)c(O)c1/C=N/Nc1c(F)c(F)c(F)c(F)c1F,1.39%
8,COc1ccc(CNCCc2ccc3c(c2)OCO3)c(OC)c1OC,5.73%
9,O=C(N/N=C/c1c(O)n(C2CC2)c(=S)[nH]c1=O)c1ccccc1,-1.64%
10,c1ccc(CCNC2CCCCCC2)cc1,1.52%
11,COc1ccc(C(=O)CC2C(=O)N(C)C(=O)N(C)C2=O)cc1,-0.73%
12,COC(=O)COc1cc(C)cc2oc(=O)c3c(c12)CCCC3,5.08% (active)
13,O=C(N/N=C/c1c(O)n(Cc2ccccc2)c(=O)[nH]c1=O)c1ccccc1,5.26% (active)
14,COc1cc(OC)cc(C2(C#N)CCN(C)CC2)c1,-0.56%
15,CCOc1cccc(=NC2CCCCC2)c2c(C)[nH]c(C)c12,-3.34%
